Bioassay records from PubChem BioAssay.
ALOX12 inh – ALOX12 (human) lipoxygenase inhibition; Potency, µM (series often up to 108 µM), for the others: at the highest dose activity change, negative = inhibition, hits mostly inhibitors; AID 1671190; hit rate 1.1% among 580,000; purified 12hLO, xylenol orange hydroperoxide absorbance; P18054; also: potency is read from the fitted curve at half-maximal effect
Target sequence (P18054 whole entry, looked up): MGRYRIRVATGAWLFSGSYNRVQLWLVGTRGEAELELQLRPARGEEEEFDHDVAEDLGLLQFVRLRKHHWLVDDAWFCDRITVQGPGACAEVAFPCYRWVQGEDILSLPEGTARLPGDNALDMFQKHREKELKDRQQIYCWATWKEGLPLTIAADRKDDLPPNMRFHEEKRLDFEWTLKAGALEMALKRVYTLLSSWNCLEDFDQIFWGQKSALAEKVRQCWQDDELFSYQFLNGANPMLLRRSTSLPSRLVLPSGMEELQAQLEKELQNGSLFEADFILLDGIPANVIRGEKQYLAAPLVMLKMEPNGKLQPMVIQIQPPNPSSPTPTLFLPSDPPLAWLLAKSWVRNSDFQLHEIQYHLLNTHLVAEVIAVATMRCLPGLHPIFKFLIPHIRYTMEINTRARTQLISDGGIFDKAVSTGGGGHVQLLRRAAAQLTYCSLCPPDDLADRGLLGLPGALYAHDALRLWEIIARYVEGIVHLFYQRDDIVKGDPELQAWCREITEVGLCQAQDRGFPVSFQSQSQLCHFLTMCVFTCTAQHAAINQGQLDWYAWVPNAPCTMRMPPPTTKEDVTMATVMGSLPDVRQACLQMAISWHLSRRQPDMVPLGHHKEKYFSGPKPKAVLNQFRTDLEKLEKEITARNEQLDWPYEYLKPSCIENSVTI
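Hydroperoxide product was detected by ferrous iron/xylenol orange as the 573 to 405 nm absorbance ratio. Arachidonic acid at 40 uM (final) was turned over for 30 min at room temperature by 150 nM human 12hLO, pH 7.0 Hepes buffer, after 15 min compound preincubation.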
DT40 TDP1 CPT – DT40-hTDP1 cell growth loss with CPT | chicken DT40 Tdp1-/-;hTDP1 cells + 20 nM CPT, ATP luminescence, 48 h | Potency, µM (doses to about 46.2 µM), for the others: top-dose activity change, negative = growth inhibition, hits mostly inhibitors | hit rate 12% among 420,000 | AID 686979; also: potency is read from the fitted curve at half-maximal effect; nearly all actives have a fitted effect of over 55% in size
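Cell growth measured by CellTiter-Glo luminescence after a minimum 48 h, 37 C compound exposure with 20 nM CPT in Tdp1-knockout DT40 cells stably expressing hTDP1, seeded 400/well; qHTS titration format.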
IL-1B inflam inh – inhibitors of inflammasome signaling (IL-1 beta secretion) | THP-1 LPS/ATP IL-1B secretion, AlphaLISA, 16 h; hits give low values | activity change, % at 57.5 µM | hit rate 4.7% among 360,000 | AID 743279; in the data active = activity change below about -50%; inconclusive = mostly about -30% to -49%
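THP-1 cells pretreated 1 hr with compounds (up to 57.5 uM final), then stimulated with LPS (250 ng/mL final) plus ATP (1.25 mM final); secreted IL-1B measured by AlphaLISA after 16 hr, decreased signal indicating inhibition.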
HT1080 IDH1KD tx – toxicity to HT-1080 IDH1 knockdown cells (counter line). HT-1080 IDH1 knockdown viability, ATP luminescence, 48 h. Potency, µM (top dose mostly 46.1 µM), for inactives: top-dose activity, negative = toxicity, hits mostly cytotoxic. hit rate 2% among 360,000;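 also: potency is read from the fitted curve at half-maximal effect; 0% = DMSO wells and -100% = cell-free medium wells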
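After a 2 h attachment period, IDH1KD HT-1080 cells took pin-transferred compound for 48 h at 37 °C; ATP-based luminescence after 10 min room-temperature reagent incubation reported viability.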
DT40 TDP1 no CPT – qHTS for Inhibitors of human tyrosyl-DNA phosphodiesterase 1 (TDP1): qHTS in cells in absence of CPT; DT40 Tdp1-/- hTDP1 cells, no CPT, ATP luminescence, 48 h; Potency, µM (titrated, usually from 46.2 µM), inactives show top-dose activity change, negative = growth inhibition, most hits filed as inhibitors; hit rate 15% among 420,000; also: potency is read from the fitted curve at half-maximal effect; nearly all actives have a fitted effect of over 55% in size
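Chicken DT40 Tdp1-/- cells stably complemented with human TDP1 were seeded at 400 cells/well with DMSO in place of 20 nM camptothecin. After compound pinning, cells grew at least 48 hr at 37 °C; viability read by CellTiter-Glo luminescence.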
HT1080NT lethal – kills 2HG-producing HT-1080-NT fibrosarcoma cells | HT-1080-NT fibrosarcoma viability, CellTiter-Glo ATP luminescence, 48 h | Potency, µM (titrated, usually from 46.1 µM), for the others: at the highest dose activity, negative = less viability, usual class: cytotoxic | hit rate 1.6% among 360,000 | AID 686970;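 also: NT is the 2HG producing partner of a matched IDH1 knockdown line; potency is read from the fitted curve at half-maximal effect; 0% = DMSO-treated cells and -100% = media-only wells without cells; nearly all actives have a fitted effect of over 55% in size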
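A 48-hour cytotoxicity screen used HT-1080-NT cells plated 2 hours before compound delivery. ATP-based CellTiter-Glo luminescence measured viability, normalized to DMSO and no-cell controls.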
Active calls of the source: *; ? = inconclusive; / = not tested or not shown; [ ] = remark or other dose. The sample as a whole holds a higher share of hits than the screen did. Unless noted, calls follow the shape of the dose curve; as a rule, active = well fitted curve in the direction sought with a large enough effect; inconclusive = small, poorly fitted or top-dose-only effect, or another doubt; inactive = no such curve, though single readings can be large; an effect the other way counts as inactive or inconclusive. Unless noted, % is scaled to controls: 0 for no effect and ±100 for the full control effect.

SMILES	ALOX12 inh	DT40 TDP1 CPT	IL-1B inflam inh	HT1080 IDH1KD tx	DT40 TDP1 no CPT	HT1080NT lethal
O=C(CN1C(=O)S/C(=C\c2ccccc2)C1=O)Nc1ccc2oc(=O)ccc2c1	-14%	/	/	/	/	/
OCC1OC(n2cnc3c(SCc4ccccc4)ncnc32)C(O)C1O (stereo not given)	6%	?	17	23µM*	?	7.3µM*
O=C(NC1CCCCCC1)C1CCN(S(=O)(=O)c2c(Cl)cccc2Cl)CC1	1%	23µM*	0	-2%	23µM*	10%
O=C(Nc1cccc(Cl)c1Cl)c1csc([C@@H]2O[C@H](CO)[C@@H](O)[C@H]2O)n1	13%	23µM*	25	27%	?	19%
COc1ccc(C2Cn3nnc(-c4nc(-c5ccccc5OC)no4)c3CO2)cc1 (stereo not given)	11%	/	/	/	/	/
CC(NC(=O)CN(C)CC(=O)Nc1ccc(Cl)cc1)c1ccc(F)cc1 (stereo not given)	?	?	?	-17%	18µM*	-4%
Cn1cc(-c2cc3n(n2)CCC(=O)N3CCCC(=O)NCc2ccccc2Cl)c2ccccc21	-37%	16µM*	/	/	13µM*	/
COc1cccc(-c2nc(NCc3cccnc3)c3ccccc3n2)c1	-24%	-5%	/	/	-20%	/
COc1ccc(C)cc1-n1nnnc1SCC(=O)Nc1cccnc1Cl	-13%	?	0	1%	21µM*	-1%
COC(=O)[C@@H]1Cc2nc[nH]c2CN1C(C)C	337%[176 µM]	/	/	/	/	/
Cc1ccsc1C(=O)N1CCc2nn(CC3CC3)c(=O)n2CC1	33%	/	/	/	/	/
Cc1cn2nc(C(=O)N3CCC(NC(=O)CCC4CCCC4)CC3)cc2c(=O)[nH]1	-3%	/	/	/	/	/
CSc1ccc(C(=O)C2CCCN(C(=O)CCc3c(C)nn(C)c3C)C2)cc1 (stereo not given)	7%	10µM*	-12	?	8.2µM*	13µM*
O=C(N/N=C/c1cn(-c2ccccc2)nc1-c1cc2ccccc2o1)c1ccncc1	-11%	26µM*	?	?	18µM*	?
COc1cccc(NC(=O)Cn2c3ccccc3c3nc4n(c(=O)c32)CCCS4)c1	-10%	?	-7	-3%	?	1%
C=CCOc1c(Br)cc(CNc2ccc(NC(=O)C(C)C)c(OC)c2)cc1OC	5%	?	-3	?	18µM*	?
CN(C(=O)c1cccc(NC(=O)Cc2cccc(NC(=O)C3CCCN(C(=O)CCc4ccccc4)C3)c2)c1)C1CCC1 (stereo not given)	0%	?	-18	-8%	21µM*	-12%
c1ccc(CCNc2ncnc3ccccc23)cc1	-3%	0.52µM*	0	2.1µM*	0.65µM*	?
CCOC(=O)c1c(C2COc3ccccc3O2)csc1NC(=O)c1ccco1 (stereo not given)	?	14µM*	-54*	2%	11µM*	23%
C=CCN1C(=O)/C(=C2\SC(N3CCOCC3)=NC2=O)c2cc(Br)ccc21	-13%	23µM*	16	8%	?	15%
Cc1ccc2c(c1)c1c(c(=O)n(-c3ccccc3C)c(=O)n1CC(=O)NCC1CCCO1)n2C (stereo not given)	4%	?	-24	0%	?	0%
CCOc1ccc(NC(=O)Cn2c(NCc3ccccc3)nc3ccccc32)cc1	-16%	/	/	/	/	/
COC(=O)c1ccccc1S(=O)(=O)N(Cc1ccco1)Cc1cc2cc(OC)ccc2[nH]c1=O	?	?	14	-22%	18µM*	-1%
Cc1ccc(NC(=O)Nc2nnc(N(C)C3CCCCC3)s2)c(Cl)c1	-29%	16µM*	/	/	?	/
CCSc1ccc2nnc(-c3cccc(F)c3)n2n1	?	-25%	-18	?	?	1%
SMILES	ALOX12 inh	DT40 TDP1 CPT	IL-1B inflam inh	HT1080 IDH1KD tx	DT40 TDP1 no CPT	HT1080NT lethal
CC(OC(=O)C1CCN(S(=O)(=O)c2ccc(C(C)(C)C)cc2)CC1)C(=O)N1CCCCCC1 (stereo not given)	6%	/	/	/	/	/
Cc1ccc2c(=O)cc(C(=O)NCC(c3ccco3)N3CCOCC3)oc2c1 (stereo not given)	24%	/	/	/	/	/
Cn1cc(C(=O)N/N=C/c2ccc3c(c2)OCO3)c2ccccc21	0%	7.3µM*	-15	12µM*	5.2µM*	21µM*
CCOC(=O)CSc1nc2c(c(=O)[nH]1)C(C)(CC)Cc1ccccc1-2 (stereo not given)	2%	?	73	5.8µM*	16µM*	?
CCOC(=O)[C@]12CCCC=C1N(Cc1cccc3ccccc13)C(=O)[C@H](CC(=O)N1CCC(c3ccccc3)CC1)C2	-16%	?	-19	-3%	?	2%
NS(=O)(=O)c1ccc(NC(=O)CN2C(=O)COc3ccc(Cl)cc32)cc1	45µM*	-14%	/	/	-13%	/
COc1ccc(N(CC(=O)Nc2ccccc2C(F)(F)F)C2=NC3CS(=O)(=O)CC3S2)cc1 (stereo not given)	-1%	-20%	-60*	15%	?	-2%
COc1cc2c(cc1OC)C(C)N(C(=S)NC(=O)c1ccccc1)CC2 (stereo not given)	-16%	?	30	-8%	21µM*	-24%
COc1ccc2c(c1)c(C(=O)O)c(C)n2-c1ccc(I)cc1	-8%	/	/	/	/	/
CC1CCN(C(=O)C2CCCN(c3cnn(C)c(=O)c3)C2)CC1 (stereo not given)	1%	/	/	/	/	/
COc1cccc(-n2c(-c3cccc(F)c3)nc3c(cnn3-c3ccc(C)cc3)c2=O)c1	-9%	?	/	/	?	/
Cc1ccc(CNC(=O)Cn2c(=O)c(-c3noc(C)n3)c3n(c2=O)CCCC3)cc1	40%	/	/	/	/	/
O=C(Nc1ccc(NC(=O)c2ccco2)c(Cl)c1)c1ccccc1	2%	?	?	14%	23µM*	2%
O=C(CNc1ccc2ccccc2c1)N/N=C/c1ccc([N+](=O)[O-])o1	-10%	15µM*	-9	?	21µM*	?
CC(C)(C)CNC(=O)C1(C)CCN1C(=O)c1ccccc1CCc1ccccc1 (stereo not given)	3%	21µM*	-18	-20%	16µM*	-1%
COc1ccccc1CN1C(=O)C(=O)c2cccc(C)c21	6%	13µM*	/	/	6.5µM*	/
Cn1cc(-c2cc3n(n2)CCC(=O)N3CCCC(=O)Nc2ccc(Cl)cc2)c2ccccc21	-11%	?	/	/	?	/
CC(C)(C)c1ccc(CC(=O)N2CCC2(C)C(=O)Nc2cnc3ccccc3c2)cc1 (stereo not given)	-15%	21µM*	-10	?	12µM*	?
O=C(N/N=C/c1ccco1)c1cc(-c2ccccc2)nc2ccccc12	0%	?	30	-24%	4.1µM*	-24%
COc1ccc(S(=O)(=O)c2c(Nc3ccccc3F)sc(C(=O)c3cccc(OC)c3)c2N)cc1	-10%	5.2µM*	/	/	6.5µM*	/
